Laboratory results: PubChem BioAssay
Active and inactive are the calls of the source.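 The calls were made as follows: active = normalized viability below 100% at a tested concentration; inactive = the rest.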

Assay: drug combination growth inhibition, ovarian cancer – cell-based, oncology-focused library, rucaparib conditional, profiling panel (AID 1508598)
Details: patient-derived ovarian cancer cells, CellTiter-Glo viability, 144 h, active compounds read low
[1] = at 5 µM, OCI-P5x cells, with rucaparib 20 µM, 100% = cells with rucaparib alone
[2] = at 5 µM, OCI-P5x cells, without rucaparib
[3] = at 0.000305 µM, OCI-C5x cells, with rucaparib 10 µM, 100% = cells with rucaparib alone
[4] = at 0.000305 µM, OCI-C5x cells, without rucaparib
[5] = at 0.000305 µM, OCI-P5x cells, with rucaparib 20 µM, 100% = cells with rucaparib alone
[6] = at 0.000305 µM, OCI-P5x cells, without rucaparib
[7] = at 0.00122 µM, OCI-C5x cells, with rucaparib 10 µM, 100% = cells with rucaparib alone
[8] = at 0.00122 µM, OCI-C5x cells, without rucaparib
[9] = at 0.00122 µM, OCI-P5x cells, with rucaparib 20 µM, 100% = cells with rucaparib alone
[10] = at 0.00122 µM, OCI-P5x cells, without rucaparib
[11] = at 0.00488 µM, OCI-C5x cells, with rucaparib 10 µM, 100% = cells with rucaparib alone
[12] = at 0.00488 µM, OCI-C5x cells, without rucaparib
[13] = at 0.00488 µM, OCI-P5x cells, with rucaparib 20 µM, 100% = cells with rucaparib alone
[14] = at 0.00488 µM, OCI-P5x cells, without rucaparib
[15] = at 0.0195 µM, OCI-C5x cells, with rucaparib 10 µM, 100% = cells with rucaparib alone
[16] = at 0.0195 µM, OCI-C5x cells, without rucaparib
[17] = at 0.0195 µM, OCI-P5x cells, with rucaparib 20 µM, 100% = cells with rucaparib alone
[18] = at 0.0195 µM, OCI-P5x cells, without rucaparib
[19] = at 0.0781 µM, OCI-C5x cells, with rucaparib 10 µM, 100% = cells with rucaparib alone
[20] = at 0.0781 µM, OCI-C5x cells, without rucaparib
[21] = at 0.0781 µM, OCI-P5x cells, with rucaparib 20 µM, 100% = cells with rucaparib alone
[22] = at 0.0781 µM, OCI-P5x cells, without rucaparib
[23] = at 0.313 µM, OCI-C5x cells, with rucaparib 10 µM, 100% = cells with rucaparib alone
[24] = at 0.313 µM, OCI-C5x cells, without rucaparib
[25] = at 0.313 µM, OCI-P5x cells, with rucaparib 20 µM, 100% = cells with rucaparib alone
[26] = at 0.313 µM, OCI-P5x cells, without rucaparib
[27] = at 1.25 µM, OCI-C5x cells, with rucaparib 10 µM, 100% = cells with rucaparib alone
[28] = at 1.25 µM, OCI-C5x cells, without rucaparib
[29] = at 1.25 µM, OCI-P5x cells, with rucaparib 20 µM, 100% = cells with rucaparib alone
[30] = at 1.25 µM, OCI-P5x cells, without rucaparib
[31] = at 5 µM, OCI-C5x cells, with rucaparib 10 µM, 100% = cells with rucaparib alone
[32] = at 5 µM, OCI-C5x cells, without rucaparib

Measured: viability

COc1cc(=C2C=c3ccccc3=N2)[nH]/c1=C\c1[nH]c(C)cc1C
active: [1] 1.33% | [2] 3.6%

COc1cc2c(cc1O)CC[C@@H]1[C@H]2CC[C@]2(C)[C@H](O)CC[C@@H]12
active: [6] 96.3% | [9] 99.4% | [17] 95.3% | [28] 96.8% | [30] 66.5% | [1] 98.9% | [2] 97.5%
inactive: [3] 113% | [4] 107% | [5] 106% | [7] 116% | [8] 111% | [10] 104% | [11] 119% | [12] 118% | [13] 109% | [14] 108% | [15] 103% | [16] 105% | [18] 105% | [19] 105% | [20] 105% | [21] 102% | [22] 104% | [23] 124% | [24] 107% | [25] 106% | [26] 105% | [27] 107% | [29] 104% | [31] 124% | [32] 101%

CC(C)(C(=O)NCC(F)(F)C(F)(F)F)C(=O)N[C@H]1C(=O)Nc2ccccc2-c2ccccc21
inactive: [3] 111% | [4] 114% | [5] 103% | [6] 105% | [7] 106% | [8] 111% | [9] 103% | [10] 104% | [11] 114% | [12] 117% | [15] 110% | [16] 117% | [19] 119% | [20] 119% | [23] 116% | [24] 107% | [27] 114% | [28] 113% | [31] 117% | [32] 108%
active: [13] 99.5% | [14] 94.4% | [17] 85.5% | [18] 90.2% | [21] 92% | [22] 91.6% | [25] 85.7% | [26] 85.2% | [29] 82.5% | [30] 82% | [1] 72% | [2] 76.9%

CC(=O)[C@]1(O)Cc2c(O)c3c(c(O)c2[C@H](O[C@H]2C[C@H](N)[C@H](O)[C@H](C)O2)C1)C(=O)c1ccccc1C3=O
inactive: [3] 107% | [4] 103% | [5] 110% | [6] 115% | [7] 105% | [8] 107% | [9] 107% | [10] 112% | [11] 104% | [13] 110% | [15] 148% | [16] 112%
active: [12] 73.9% | [14] 96.9% | [17] 74% | [18] 36.9% | [19] 82.5% | [20] 7.56% | [21] 55.5% | [22] 12.2% | [23] 3.18% | [24] 1.75% | [25] 19% | [26] 7.09% | [27] 1.52% | [28] 1.48% | [29] 9.24% | [30] 4.04% | [31] 3.72% | [32] 3.03% | [1] 4.45% | [2] 3.64%

C[C@@]12CC[C@H]3c4ccc(O)cc4C[C@@H](CCCCCCCCCS(=O)CCCC(F)(F)C(F)(F)F)[C@H]3[C@@H]1CC[C@@H]2O (some centres not stated)
inactive: [3] 127% | [5] 110% | [6] 107% | [7] 116% | [9] 109% | [10] 112% | [11] 118% | [12] 110% | [13] 116% | [14] 117% | [15] 118% | [16] 108% | [17] 116% | [18] 122% | [19] 114% | [20] 112% | [21] 119% | [22] 118% | [23] 119% | [24] 125% | [25] 122% | [26] 120% | [27] 123% | [28] 112% | [29] 119% | [30] 121% | [31] 124% | [32] 128% | [1] 119% | [2] 122%
active: [4] 99.5% | [8] 98.6%

COc1ccc(C2=N[C@@H](c3ccc(Cl)cc3)[C@H](c3ccc(Cl)cc3)N2C(=O)N2CCNC(=O)C2)c(OC(C)C)c1
active: [5] 90.9% | [6] 90.5% | [9] 94.2% | [10] 89.4% | [13] 97.7% | [14] 95.5% | [17] 96.2% | [18] 95.8% | [20] 99.5% | [22] 96.7% | [23] 97.4% | [26] 99.4% | [27] 93.7% | [29] 97.7% | [31] 84.5% | [32] 95.4% | [1] 89.7% | [2] 91.3%
inactive: [3] 118% | [4] 104% | [7] 117% | [8] 104% | [11] 122% | [12] 106% | [15] 106% | [16] 100% | [19] 113% | [21] 100% | [24] 101% | [25] 104% | [28] 100% | [30] 101%
